Jurkat NFkB inh – inhibitors of the PMA/ionomycin-induced NF-kB reporter in Jurkat cells. AID 435003. PMA/ionomycin-induced NF-kB luciferase reporter, luminescence. inhibition, % at 4 µM. actives 0.53% (n = 330,000); in the data active = inhibition above about 50%
Shn3 inh set2 – reduces Shn3 3'UTR luciferase signal in osteoblasts. Clone20 osteoblast Shn3 3'UTR firefly luciferase, 24 h. inhibition, % at 12.5 µM. actives 0.52% (n = 360,000). AID 588674;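 active = mean inhibition of at least 75% with every replicate also reaching 75%; inconclusive = mean inhibition at least 75% but some replicate below; inactive = mean inhibition below 75%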;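 also: 0% = median of neutral control wells and 100% = pilot-screen positive control compound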
Mdm2 MdmX PPI – human Mdm2/MdmX binding inhibition | O15151+Q00987 | SaOS-2 split-luciferase Mdm2/MdmX complementation, luminescence | inhibition, % at 8 µM | actives 3% (n = 330,000) | AID 485346;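 active = inhibition of at least 50% at 8 µM in the primary screen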
697 NFkB inh – inhibitors of the PMA/ionomycin-induced NF-kB reporter in 697 B cells; 697 B-cell NF-kB luciferase reporter, 16 h; inhibition, % at 4 µM; actives 0.33% (n = 330,000); in the data active = inhibition above about 35%
Gli-Sufu antag – antagonists of Gli-Sufu signaling; AID 588413; actives 0.74% (n = 340,000); Sufu-KO-LIGHT fibroblasts, Gli luciferase reporter luminescence; inhibition, % at 5 µM;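 active = inhibition above about 55%, limit read from the data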;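 also: 0% = DMSO-treated cells and 100% = wells with medium but no cells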
The depositor's hits bear a star; ? = inconclusive; nt = no result shown. A selection: hits, their analogues and other compounds. The true share with any hit is near 3.8%.

SMILES | Jurkat NFkB inh | Shn3 inh set2 | Mdm2 MdmX PPI | 697 NFkB inh | Gli-Sufu antag
O=C(Oc1c(CN2CCOCC2)cc(Cl)c2cccnc12)c1ccccc1Cl | 9 | ? | 41 | -15 | 19
COc1ccc(N(C)C(=O)c2ccc3snnc3c2)cc1 | 7 | 87* | 17 | -3 | 0
CC(=O)c1ccc(NC(=O)C(C)OC(=O)/C=C/c2ccco2)cc1 (centres undefined) | 14 | 88* | 28 | 1 | 4
CCCCNC(=S)Nc1cccc2cnccc12 | -5 | 7 | -1 | -26 | 6
CC(NC(=O)c1ccco1)C(=O)N1CCN(C(c2ccccc2)c2ccccc2)CC1 (centres undefined) | -3 | 18 | 26 | -4 | 6
CCN1C(=O)[C@H]2[C@@H](c3ccc(-c4ccc(OC)cc4)cc3)N3CCC[C@@]3(C(=O)OC)[C@H]2C1=O | 10 | 90* | 22 | 16 | 0
Cc1cccc(NC(=O)COC(=O)c2cc3ccccc3oc2=O)c1 | 10 | 0 | 10 | 20 | -1
CCC(=O)NC(C)c1cc(Cl)c2cccnc2c1O (centres undefined) | -5 | 91* | 39 | -1 | 18
COc1ccc(Nc2nc3ccccc3nc2NS(=O)(=O)c2cccs2)cc1 | 2 | -12 | 2 | 17 | 18
CCOC(=O)c1cnc(-n2nc(C)cc2C)nc1NCc1ccc2c(c1)OCO2 | -16 | 94* | 32 | -19 | 2
COc1ccc(CNC(=O)CN(C(=O)CCC(=O)Nc2nccs2)c2cccc(C)c2)cc1 | 0 | 6 | 1 | -8 | 4
CCOC(=O)C1=C(C)N=c2s/c(=C\c3ccc(O)c([N+](=O)[O-])c3)c(=O)n2C1c1ccccc1OC (centres undefined) | 4 | 7 | 13 | 3 | -9
CC(=NNC(=S)Nc1cccc(C)c1)c1ccccn1 | nt | 93* | nt | nt | 82*
CCOC1=C2[C@H](c3ccc(CC)cc3)N(S(=O)(=O)c3ccc(C)cc3)C[C@H]2C(C#N)(C#N)C(C#N)(C#N)C1 | nt | 95* | nt | nt | nt
COc1ccc(C(C(=O)NC2CCCCC2)N(C(=O)CCl)c2cccc(Cl)c2)cc1 (centres undefined) | nt | 92* | nt | nt | nt
COc1ccccc1Cc1c(-c2cccc(Cl)c2)nc2ccc(C)cn12 | nt | 14 | nt | nt | nt
CS(=O)(=O)N1CCN(c2ccc(NC(=O)c3ccc([N+](=O)[O-])o3)cc2)CC1 | nt | 97* | nt | nt | 6
COc1ccc(NS(=O)(=O)c2ccc(C(=O)N3CCCCCC3)cc2)cc1 | 5 | 82* | 32 | -14 | 14
O=S(=O)(/C=C/C=C/S(=O)(=O)c1ccccc1)c1ccccc1 | nt | 98* | nt | nt | 35
OC[C@H]1O[C@@H](Oc2ccc(O)cc2)[C@H](O)[C@@H](O)[C@@H]1O | nt | 88* | nt | nt | -10
Cc1ccc(C(=O)O)cc1S(=O)(=O)Nc1ccccc1C(=O)NC1CC1 | -5 | -12 | 23 | -12 | 0
COc1ccccc1-c1cc(NC=O)c2ncc(-c3ccc(S(C)(=O)=O)cc3)n2c1 | nt | -7 | nt | nt | nt
Cc1cccc(-n2c(=S)[nH]c3sc4c(c3c2=O)CCc2ccccc2-4)c1 | 21 | -6 | 6 | 2 | 1
COCC1CCCN(C(=O)c2cc(COc3ccc4ncccc4c3)on2)C1 (centres undefined) | 47 | 63 | 14 | 16 | 56*
C=CC[C@]12CCc3sccc3C1N(c1ccc(C(=O)OCC)cc1)C2=O (some centres undefined) | 15 | 25 | 10 | -20 | 4
SMILES | Jurkat NFkB inh | Shn3 inh set2 | Mdm2 MdmX PPI | 697 NFkB inh | Gli-Sufu antag
COC(=O)C1=C(C(=O)OC)[C@@H]2N(Cc3ccccc3)c3ccccc3[C@@]23C[C@@H](C(=O)OC)N(C(C)=O)C3=N1 | -15 | -2 | -12 | 0 | -27
O=C(Nc1ccccc1)Nc1cc(OCC(F)(F)F)cc(OCC(F)(F)F)c1 | nt | 93* | nt | nt | 25
CC(=O)Oc1ccc(-c2csc(Nc3ccccn3)n2)cc1 | nt | -87 | nt | nt | nt
Cc1cccc(-n2ncc3c2CCCC3NC(=O)C2(C(N)=O)CC2)c1C (centres undefined) | 35 | 83 | -14 | 19 | 63*
C[C@H]1COC(=O)[C@@H](NC(=O)OCC2c3ccccc3-c3ccccc32)C/C=C\C[C@H](CC(=O)NCCO)C(=O)N1 | -5 | 4 | 2 | -1 | 48
Cc1nn(C)c(C)c1CN(C(=O)C1CCC(=O)N(C2CCCCCC2)C1)C(C)C (centres undefined) | -10 | -59 | -28 | -13 | 20

Screening data: PubChem BioAssay, several laboratories
